# SMN2 splice up = SMN2 splice variant enhancement | HEK293 SMN2-luciferase splicing reporter, luminescence, 30-36 h | Potency, µM (series often up to 46.1 µM), for inactives: top-dose activity change, positive = activation, hits mostly activators | 210,000 tested, 2.8% active | AID 1458; note: % of control where 0% means no effect; nearly all actives have a fitted effect of over 55% in size
#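 HEK293 cells carry an SMN2 minigene-luciferase reporter in which exon 7 inclusion puts luciferase in frame. Cells were seeded at 2000 cells/well, attached for 10-12 hours, then exposed to compounds for 30-36 hours at 37C before ONE-Glo luminescence.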
# ELG1 genotoxic = induces genotoxicity in HEK293T cells with luciferase-tagged ELG1; 330,000 tested, 1.3% active; AID 504466; Potency, µM (highest dose often 46 µM), without a hit: at the highest dose activity change, positive = activation, most hits filed as activators; HEK293T ELG1-luciferase reporter, luminescence, 16 h; note: % of control where 0% means no effect; nearly all actives have a fitted effect of over 60% in size
#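 Reporter readout depends on ELG1 protein level, which increases with genetic stress. After 16 hr compound exposure at 37 °C, luciferase activity was quantified using ONE-Glo.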
# KinaseGlo FLuc = Kinase-Glo luciferase inhibition (counter-screen); Kinase-Glo luciferase, ATP luminescence, 8 min; Q27757; AID 1379; Potency, µM (series often up to 38.3 µM), inactives show at the highest dose activity change, negative = inhibition, hits mostly inhibitors; 200,000 tested, 0.28% active; note: % is set by controls: 0 for no effect and ±100 for the full control effect; nearly all actives have a fitted effect of over 60% in size
#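 Substrate mix (final 50 mM imidazole pH 7.2, 50 mM KCl, 7 mM MgCl2, 10 uM ATP, 0.01% Tween 20, 0.05% BSA) plus pin-tool compound, then Kinase-Glo detection mix; 8 min ambient, luminescence read.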
# Rab9 promoter act = activates the Rab9 promoter | Huh7 Rab9 promoter-luciferase reporter, luminescence, 24 h | Potency, µM (series often up to 9.22 µM), for inactives: at the highest dose activation, negative = inhibition, hits mostly activators | 320,000 tested, 2.8% active | AID 485297; note: % of control where 0% means no effect; nearly all actives have a fitted effect of over 60% in size
#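 Cell-based reporter: Huh7 stable for Rab9 promoter-driven luciferase, plated in reduced-serum medium with 10% FBS at 1500 cells/well, compound-treated 24 h at 37 °C, luminescence read after 10 min reagent.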
# FLuc counter = counter-screen for miR-21 project: firefly luciferase inhibitors or activators. purified FLuc, Km substrates, luminescence inhibition. Potency, µM (top dose mostly 57.5 µM), for inactives: top-dose activity change, negative = inhibition, most hits filed as inhibitors. 360,000 tested, 6.9% active;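 note: plate controls were vehicle for no effect and reference inhibitor for full effect; nearly all actives have a fitted effect of over 55% in size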
# Target sequence (P08659 whole entry, looked up): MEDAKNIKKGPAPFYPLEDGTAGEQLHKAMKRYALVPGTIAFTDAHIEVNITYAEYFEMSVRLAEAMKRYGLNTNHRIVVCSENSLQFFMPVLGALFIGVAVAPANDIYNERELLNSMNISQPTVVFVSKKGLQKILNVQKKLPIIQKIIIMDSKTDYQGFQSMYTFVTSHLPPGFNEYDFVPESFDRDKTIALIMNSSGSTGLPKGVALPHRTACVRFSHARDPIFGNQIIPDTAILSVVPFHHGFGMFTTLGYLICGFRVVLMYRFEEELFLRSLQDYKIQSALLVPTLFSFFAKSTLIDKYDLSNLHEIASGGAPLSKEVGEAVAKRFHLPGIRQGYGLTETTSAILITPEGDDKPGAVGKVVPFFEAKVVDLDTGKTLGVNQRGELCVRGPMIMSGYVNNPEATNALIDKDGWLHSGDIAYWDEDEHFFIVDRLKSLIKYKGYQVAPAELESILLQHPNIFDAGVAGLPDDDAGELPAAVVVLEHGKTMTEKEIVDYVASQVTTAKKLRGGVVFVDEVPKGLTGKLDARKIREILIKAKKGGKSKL
#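 Biochemical qHTS of compounds, final roughly 60 µM downward over six points, against 10 nM purified firefly luciferase using Km concentrations of substrates (10 uM D-luciferin, 10 uM ATP) in Tris acetate pH 7.5 buffer; luminescence output.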
# NPC1 prom act = activates the NPC1 promoter. Huh7 NPC1 promoter luciferase reporter, 24 h. Potency, µM (series often up to 9.22 µM), for inactives: at the highest dose activation, hits mostly activators. 320,000 tested, 2.4% active. AID 485313; note: % of control where 0% means no effect; nearly all actives have a fitted effect of over 60% in size
#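 Quantitative HTS used a cell-based reporter: Huh7 cells stably bearing the NPC1 promoter upstream of luciferase were treated with compounds for 24 h, and promoter activation was read as luminescence.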
# The depositor's hits bear a star; ? = inconclusive; / = no result shown; [ ] = another dose, or the depositor's remark. Only some compounds are listed: those with a hit (about 7.5% of all), similar ones and a draw of the others. Calls come from the whole dose curve; as a rule, active = well fitted curve in the direction sought with a large enough effect; inconclusive = small, poorly fitted or top-dose-only effect, or another doubt; inactive = no such curve, though single readings can be large; an effect the other way counts as inactive or inconclusive. Potency is the fitted concentration of half-maximal effect.
SMILES,SMN2 splice up,ELG1 genotoxic,KinaseGlo FLuc,Rab9 promoter act,FLuc counter,NPC1 prom act
CC(C)CC(C(=O)NCC1CCN(Cc2ccc(F)cc2)CC1)N1Cc2ccccc2C1=O (stereo not given),/,/,/,/,-1%,/
Cc1ccc(N2CC(C(=O)OCc3nc(N)nc(Nc4ccccc4C)n3)CC2=O)cc1 (stereo not given),/,2%,/,-2%,2%,-1%
COc1ccc2ccccc2c1/C=N/NC(=O)c1ccc(C)nc1,/,1%,/,4%,21µM*,2%
O=C(Nc1ccc(F)cc1)NC1CCN(Cc2ccccc2)CC1,-6%,-7%,2%,-7%,4%,-6%
Cc1cc(OCC(=O)N(C)Cc2ccccc2)ccc1Br,/,8%,/,?,17µM*,?
CSCCNC(=O)c1ccc(C(C)(C)C)cc1,?,?,-5%,4µM*,3µM*,4µM*
COc1ccc(NC(=O)c2ccc(-c3ccccc3Cl)o2)cc1,18µM*,?,-3%,?,9.5µM*,?
CCc1nnc(NC(=O)Nc2ccccc2OC)s1,?,?,-5%,30%,?,12%
Cc1ccc(C(=O)N/N=C/c2cc(Br)ccc2O)cn1,/,11%,/,-35%,13µM*,-29%
CC(=O)CSc1ncnc2sc3c(c12)CCC(C)C3 (stereo not given),12%,8%,0%,1%,15µM*,10%
COc1cc(NC(=O)c2ccc3c(Cl)c4c(nc3c2)CCC4)cc(OC)c1OC,6%,/,/,/,?,/
CC(=O)c1cccc(NC(=O)C2=CC(c3ccc(F)cc3)=NS(=O)(=O)N2C)c1,/,/,/,/,1%,/
CCOC(=O)COc1ncn(-c2ccccc2)n1,-9%,-1%,-2%,1%,-15%,0%
Cc1c(/C=N/O)sc2ccccc12,/,1%,/,-1%,?,-4%
CC1CCc2nc(NC(=O)Cc3cccs3)sc2C1 (stereo not given),14µM*,9.2µM*,0%,2.2µM*,9.5µM*,3.2µM*
CCCCOc1ccc(C(=O)NCC2(N3CCN(C)CC3)CCCCC2)cc1,/,/,/,/,0%,/
O=C(Nc1ccccc1Cl)OC1CCCCC1,/,4%,/,11%,24µM*,-1%
c1cncc(-c2nc(-c3cccs3)cs2)c1,-4%,14%,0%,19%,27µM*,29%
CCCS(=O)(=O)c1nc(S(=O)(=O)c2ccc(C)cc2)c(NCCCOC(C)C)s1,-4%,/,/,/,-5%,/
O=S(=O)(c1ccccc1)N1CCN(Cc2ccc(Cl)cc2)CC1,/,-7%,/,1%,0%,-3%
Nc1ccc(/C=C/C(=O)c2ccco2)cc1,14%,?,-15%,?,6µM*,14%
COC(=O)c1sccc1NC(=O)Nc1ccc(F)cc1,/,11%,/,0%,8.5µM*,1%
Cc1cccc(N2CCN(c3ccc4cc(S(=O)(=O)N5CCC(C)CC5)ccc4n3)CC2C)c1 (stereo not given),/,/,/,/,-3%,/
Cc1ccccc1-c1nnc(NC(=O)c2cc3ccccc3oc2=O)s1,-41%,5%,1%,1%,-1%,2%
COc1ccc2nc(NC(=O)c3cc(=O)c4ccccc4o3)sc2c1,21%,/,/,/,1.7µM*,/
SMILES,SMN2 splice up,ELG1 genotoxic,KinaseGlo FLuc,Rab9 promoter act,FLuc counter,NPC1 prom act
CCOC(=O)N/N=C/c1cn(CCCOc2ccc(C)cc2)c2ccccc12,-70%,-1%,-2%,?,-3%,1.8µM*
COc1ccc(OC)c(NC(=O)CSc2nccn2-c2cc(C)cc(C)c2)c1,/,/,/,/,-4%,/
O=C(Nc1ccccc1)c1ccc(Br)o1,20%,17%,-16%[39.9 µM],15%,?,16%
Cc1ccc(-c2nc(CNC(=O)Nc3ccccc3)c(C)o2)cc1,/,/,/,/,-5%,/
Cc1cccc2cc(/C=N/Nc3ccc(C(=O)O)cc3)c(Cl)nc12,/,5.2µM*,/,0.4µM*,0.67µM*,0.4µM*
O=C(COC(=O)C(O)c1ccccc1)c1ccc2c(c1)OCCO2 (stereo not given),-8%,4%,-4%,-1%,1.5µM*,-5%
COc1cc(C(=O)Nc2cccc(C)c2C)c(Br)c(OC)c1OC,0%,-7%,2%,-10%,-2%,-5%
CN1CCS/C1=C\C=C1/SC(=S)N(CC(=O)O)C1=O,0%,-3%,-1%,1%,13µM*,-2%
COc1ccc(CCN2C(=O)N[C@@H](C(C)C)C2=O)cc1,/,1%,/,-14%,1%,-5%
Cc1ccccc1N(CC(=O)NCc1ccccc1)C(=O)CCC(=O)Nc1nccs1,/,-3%,/,-5%,2%,2%
O=C(Nc1ccc(F)cc1)c1ccc2c(c1)NC(=O)c1ccccc1S2,-70%,/,/,/,-3%,/
O=C(O)c1ccccc1-c1ccccc1C(=O)Nc1ccc(-c2nc3cc(Cl)ccc3o2)cc1,/,17%,/,14%,15µM*,1%
O=C(CSc1nc2ccccc2o1)N/N=C/c1ccccc1,-4%[1.84 µM],16%,-2%,1%,-2%,-2%
CCOC(=O)c1c(NC(=O)COc2cccc(C(F)(F)F)c2)sc2c1CCC(C)C2 (stereo not given),-10%,/,/,/,-4%,/
COc1ccc(-c2cc(-c3ccccc3)nc(Cl)n2)cc1OC,/,-5%,/,0%,?,-14%
Cc1ccc(NC(=O)Nc2ccon2)cc1Cl,/,3%,/,23%,19µM*,21%
COc1ccc(CCNC(=O)c2csc3c2CCCCC3)c(OC)c1,?,/,/,/,-6%,/
O=C(CSC1=Nc2ccccc2N=C(c2ccc(F)cc2)C1)NCc1ccccc1,/,/,/,/,-9%,/
COC(=O)c1ccc(NC(C)C(=O)OC)c([N+](=O)[O-])c1 (stereo not given),0%,0%,-1%,2%,?,-1%

# Source: PubChem BioAssay (National Center for Advancing Translational Sciences (NCATS))
